Measurements taken from PubChem BioAssay.
Unmarked numbers belong to inactive results.

System: XIP peptide (Xip251-270) binding
Experiment: XIP fragment 251-270 binding compounds – biochemical, small-molecule microarray, fluorescence 635/667 nm, 0.1 µg/mL protein, primary screen (AID 1182)
Details: fluorescent protein binding, 635 nm, higher = more signal, called active from +8 up or from −8 down

Compound	composite z-score
COc1ccc([Si](C)(C)[C@@H]2[C@@H](CCO)O[C@]3(C(=O)N(Cc4ccc(NC(=O)[C@H](C)O)cc4)c4ccccc43)[C@H]2C)cc1	0.894
O=C(NCc1ccccc1)[C@@]1(CCS(=O)(=O)c2ccccc2)COC(c2ccc(OCCCO)cc2)=N1	1.13
C=C(C)[C@@H]1CC=C(C(O)C2C=CC3C(=O)NC(=O)C3N2Nc2ccccn2)CC1 (some centres not stated)	0.745
CCOC(=O)[C@H]1C/C=C/C[C@H](C(=O)OCC)C(=O)O[C@H]2[C@@H](OC)O[C@H](CO)[C@@H](OC(=O)Nc3ccc(Br)cc3)[C@@H]2OC1=O	0.709
C=CCC(OC(C)=O)[C@@H]1[C@@H](N(Cc2ccc(-c3ccccc3)cc2)C(=O)c2ccc(C)cc2)c2cc(OCCCO)ccc2N1C(=O)c1ccc(-c2ccccc2)cc1 (some centres not stated)	-0.0684
C=CC[C@]1(C(=O)O)N=C(c2ccc(OCCCO)cc2)O[C@H]1c1ccccc1N=[N+]=[N-]	0.718
CN(C)CCCC[C@@H]1NC(=O)[C@@H]2C[C@H](C(=O)NCCCCCNC(=O)CS)[C@H](c3ccc(O)cc3)N2C1=O	0.207
C=CC[C@]1(C(N)=O)N=C(c2ccc(OCCCO)cc2)O[C@H]1c1ccccc1CN=[N+]=[N-]	0.914
C[C@H]1NC(=O)[C@@H](C)NC(=O)[C@@]23C(=O)N[C@@H](Cc4ccccc4)C2[C@H](C)[C@@]2(C)O[C@H]2C3/C=C/C/C=C\CNC1=O (some centres not stated)	0.378
C[C@]1(C(=O)NCCN2CCOCC2)c2ccccc2C(=O)N(Cc2ccccc2)[C@H]1c1ccc(CO)cc1	0.946
C[C@@H]1NC(=O)[C@H](Cc2ccccc2)NC(=O)[C@@]23C(=O)N[C@@H](Cc4ccccc4)C2[C@H](C)[C@@]2(C)O[C@H]2C3/C=C/C/C=C\CNC1=O (some centres not stated)	-0.138
Cc1cc(C)c(C(O)C2C=CC3C(=O)N(C)C(=O)C3N2N2CCCCC2)c(C)c1 (configuration not stated)	0.0255
CCCNC(=O)[C@@]1(Sc2ccc(C)cc2)CC(=O)N(Cc2ccccc2Cl)[C@@H]1c1ccc(CO)cc1	0.266
Cc1ccc(S[C@]2(C(=O)NC3CC3)CC(=O)N(Cc3cc(C(F)(F)F)cc(C(F)(F)F)c3)[C@@H]2c2ccc(CO)cc2)cc1	0.503
COC(=O)C[C@H]1O[C@]2(C(=O)N(Cc3ccccc3)c3ccc(I)cc32)[C@@H](C)[C@@H]1[Si](C)(C)c1ccc(OC)cc1	-0.0923
O=C(NCC(O)CO)[C@]1(Cc2ccccc2)N=C(c2ccc(OCCCO)cc2)O[C@@H]1c1ccccc1 (some centres not stated)	1.61
CCOC(=O)C[C@H]1[C@H](OC(=O)Cc2ccc3c(c2)OCO3)[C@@H](NC(=O)CC(C)C)c2cc(OCCCO)ccc2N1C(=O)c1ccccc1	0.443
COc1ccc([Si](C)(C)[C@H]2[C@H](CCO)O[C@@]3(C(=O)N(Cc4ccc(N5CCCCC5=O)cc4)c4ccccc43)[C@@H]2C)cc1	0.125
COc1ccc(CCN2C(=O)[C@@]3(c4ccc([N+](=O)[O-])cc4)CC(=O)N(CC45CC6CC(CC(C6)C4)C5)[C@@H]3c3ccc(CO)cc32)cc1	-0.038
COCCCNC(=O)[C@@]1(Sc2ccc(C)cc2)CC(=O)N(Cc2cc(C(F)(F)F)cc(C(F)(F)F)c2)[C@@H]1c1ccc(CO)cc1I	-0.291
CN(C)CCCC[C@@H]1NC(=O)[C@@H]2C[C@H](C(=O)O)[C@H](c3ccc(O)cc3)N2C1=O	0.646
O=C1OCC=C[C@H]2OC34C=CCN(Cc5ccccc5)C(=O)[C@H]3N(CCO)C(=O)[C@@H]4[C@@H]12 (some centres not stated)	-0.132
C=C(C(=O)CC[C@H](OC(=O)c1ccccc1-c1ccccc1C(=O)O)c1ccc(CO)o1)C(C)C	0.161
C=C(COC)C(=O)CC[C@H](OC(=O)c1ccccc1-c1ccccc1C(=O)O)c1cccc(OCCO)c1	0.437
O=C(NCc1ccccc1)[C@@]1(Cc2ccccc2)COC(c2ccc(OCCCO)cc2)=N1	0.489
CC(C)CN1C(=O)[C@@]2(Cc3ccccc31)c1ccccc1C(=O)N(C1CCCCC1)[C@H]2c1ccc(CO)cc1	1.15
CC(=O)NCCCC[C@@H]1NC(=O)[C@@H]2C[C@H](C(=O)NCc3ccc(F)cc3)[C@H](c3cccc(OCCO)c3)N2C1=O	0.356
